# Rows were chosen to be rich in hits. Some 0.74% of all compounds tested hit in one or more screens of this group.
# Tb PGK inh – inhibitors of T. brucei phosphoglycerate kinase; P07378; PGK/GAPDH coupled, Kinase-Glo luminescence, 60 min; Potency, µM (titrated, usually from 57.5 µM), without a hit: at the highest dose activity change, negative = inhibition, most hits filed as inhibitors; 380,000 compounds, 0.043% hits; AID 602233; also: nearly all actives have a fitted effect of over 60% in size
#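 Luminescent ATP detection (Kinase-Glo Plus) follows a 60-minute room-temperature incubation, with wells lacking PGK as controls. Buffer: 100 mM TEA (pH 7.6), 5 mM MgCl2, 0.01% Tween-20. Coupling enzyme GAPDH (100 nM final) supplies unstable 1,3-BPG in-well.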
# FEN1 inh – human FEN1 inhibition. P39748. Recombinant FEN1 flap cleavage, fluorescence, 15 min. Potency, µM (series often up to 114 µM), without a hit: at the highest dose activity change, negative = inhibition, most hits filed as inhibitors. 390,000 compounds, 0.35% hits. AID 588795; also: nearly all actives have a fitted effect of over 65% in size
#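 Quantitative HTS format: each compound was titrated, incubated with 10 nM nuclease for 15 min at room temperature, then challenged with flap substrate at 50 nM final. Signal change over 15 min gave concentration–effect curves.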
# BLM inh – inhibitors of human Bloom syndrome helicase BLM | Potency, µM (doses to about 56.1 µM), for inactives: at the top dose activity change, negative = inhibition, actives largely listed as inhibitors | P54132 | recombinant BLM DNA unwinding, fluorescence dequenching | 350,000 compounds, 0.2% hits;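 also: plate controls were vehicle for no effect and no enzyme for full effect; nearly all actives have a fitted effect of over 35% in size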
# Target sequence (P54132 whole entry, looked up): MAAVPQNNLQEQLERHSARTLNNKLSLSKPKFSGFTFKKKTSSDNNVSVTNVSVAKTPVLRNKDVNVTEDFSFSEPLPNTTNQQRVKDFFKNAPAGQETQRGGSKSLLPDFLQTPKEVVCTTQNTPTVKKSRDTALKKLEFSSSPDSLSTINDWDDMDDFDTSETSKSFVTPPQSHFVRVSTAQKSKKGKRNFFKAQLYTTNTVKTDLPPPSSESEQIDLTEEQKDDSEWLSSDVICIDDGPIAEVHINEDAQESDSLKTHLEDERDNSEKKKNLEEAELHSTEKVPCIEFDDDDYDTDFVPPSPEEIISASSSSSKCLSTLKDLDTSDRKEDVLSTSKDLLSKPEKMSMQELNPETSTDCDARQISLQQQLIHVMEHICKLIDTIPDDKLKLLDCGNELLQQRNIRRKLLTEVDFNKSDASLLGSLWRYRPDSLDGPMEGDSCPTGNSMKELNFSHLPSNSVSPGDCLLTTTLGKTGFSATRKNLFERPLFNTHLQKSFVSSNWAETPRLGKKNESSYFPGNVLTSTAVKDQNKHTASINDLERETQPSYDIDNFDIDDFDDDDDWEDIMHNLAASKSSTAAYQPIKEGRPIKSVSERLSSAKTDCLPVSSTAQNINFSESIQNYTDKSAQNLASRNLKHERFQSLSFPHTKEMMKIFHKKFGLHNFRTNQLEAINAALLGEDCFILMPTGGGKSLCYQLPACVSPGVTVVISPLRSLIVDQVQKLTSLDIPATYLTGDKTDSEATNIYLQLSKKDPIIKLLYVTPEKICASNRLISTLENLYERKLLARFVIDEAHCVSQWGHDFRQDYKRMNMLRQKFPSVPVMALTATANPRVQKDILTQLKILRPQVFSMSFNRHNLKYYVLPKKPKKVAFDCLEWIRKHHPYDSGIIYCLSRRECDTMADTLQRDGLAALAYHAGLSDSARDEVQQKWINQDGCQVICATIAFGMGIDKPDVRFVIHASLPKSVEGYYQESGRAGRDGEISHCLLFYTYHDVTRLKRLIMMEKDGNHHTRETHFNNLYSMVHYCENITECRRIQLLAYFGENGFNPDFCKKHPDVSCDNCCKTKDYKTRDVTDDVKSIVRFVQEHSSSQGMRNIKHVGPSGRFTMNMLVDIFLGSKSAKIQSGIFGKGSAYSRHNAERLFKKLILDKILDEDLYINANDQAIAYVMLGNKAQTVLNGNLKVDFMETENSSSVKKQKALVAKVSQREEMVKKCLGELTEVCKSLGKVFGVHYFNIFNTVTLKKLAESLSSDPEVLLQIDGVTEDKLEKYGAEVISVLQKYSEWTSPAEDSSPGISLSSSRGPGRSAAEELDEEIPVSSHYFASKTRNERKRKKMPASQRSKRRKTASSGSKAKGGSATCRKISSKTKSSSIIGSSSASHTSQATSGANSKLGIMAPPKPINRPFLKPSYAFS
# APEX1 inh – inhibitors of human APE1 endonuclease; 350,000 compounds, 0.35% hits; Potency, µM (highest dose often 65.8 µM), without a hit: top-dose activity change, negative = inhibition, hits mostly inhibitors; P27695; AID 2517; recombinant APE1, TAMRA/BHQ-2 abasic DNA cleavage fluorescence;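 also: plate controls were vehicle for no effect and reference inhibitor for full effect; nearly all actives have a fitted effect of over 55% in size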
#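 Endonuclease cleavage of a quenched abasic-site DNA duplex (50 nM) by APE1 (0.75 nM) was tracked by TAMRA dequenching. Compounds were preincubated with enzyme 15 min at room temperature; data normalized to buffer-only and DMSO wells plus NSC13755 control.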
# RECQ1 helicase – inhibitors of human RECQ1 DNA helicase; RECQ1 DNA unwinding, red fluorescence kinetic read; P46063; 240,000 compounds, 0.54% hits; AID 2549; Potency, µM (series often up to 57.3 µM), for inactives: top-dose activity, negative = inhibition, actives largely listed as inhibitors;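 also: plate controls were vehicle for no effect and no enzyme for full effect; nearly all actives have a fitted effect of over 30% in size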
#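 50 nM RECQ1T1 preincubated 15 min with compound in Tris pH 8.0 buffer with MgCl2, DTT, Tween-20 and 2.5 ug/ml poly(dI-dC); started with 200 nM TAMRA/BHQ-2 forked duplex and 2 mM ATP. Unwinding read as fluorescence (525/598 nm), two reads 2 h apart.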
# An asterisk follows results filed as active; i = inactive; u = inconclusive; x = no result shown; [ ] = remark or other dose. Calls follow the shape of the dose curve; as a rule, active = well fitted curve in the direction sought with a large enough effect; inconclusive = small, poorly fitted or top-dose-only effect, or another doubt; inactive = no such curve, though single readings can be large; an effect the other way counts as inactive or inconclusive. Unless noted, % is scaled to controls: 0 for no effect and ±100 for the full control effect; potency is read from the fitted curve at half-maximal effect.
SMILES,Tb PGK inh,FEN1 inh,BLM inh,APEX1 inh,RECQ1 helicase
COc1cc([N+](=O)[O-])ccc1NC(=O)C1CCCN(S(C)(=O)=O)C1 (stereo not given),i,14%,x,-7%,x
COc1ccc(OC)c(NC(=O)c2noc3c2CCCC3)c1,i,u,-3%,x,x
CC1=C(C#N)C(=O)N(C2CCS(=O)(=O)C2)C(=O)/C1=C\c1ccco1 (stereo not given),x,x,7.1µM*,1.6µM*,3.2µM*
Cc1nc(N=Nc2cc([N+](=O)[O-])ccc2Cl)c(COP(=O)(O)O)c(C=O)c1O,x,x,0%,35µM*,28µM*
COc1cc2nc(N3CCOCC3)nc(NC3CCN(Cc4ccccc4)CC3)c2cc1OC,x,-10%,x,x,x
CN(Cc1ccccc1)C(=O)c1cccc(NC(=O)Cc2ccc(NC(=O)C3CCN(C(=O)C4CCCC4)CC3)cc2)c1,i,-1%,x,x,x
CC(C)(C)c1ccccc1OCCOCCN1CCCCCC1,3%,-2%,-5%,3%,i
O=C1c2ccccc2-c2onc3ccc(NCCCn4ccnc4)c1c23,-3%[11.5 µM],16µM*,35µM*,28µM*,28µM*
CCc1ccc(NC(=O)CC2S/C(=N/N=C3CCCCCC3)NC2=O)cc1 (stereo not given),-3%,0%,-9%,-2%,x
Cc1c2oc3c(C)ccc(C(=O)NC4C(=O)NC(C(C)C)C(=O)N5CCCC5C(=O)N(C)CC(=O)N(C)C(C(C)C)C(=O)OC4C)c3nc-2c(C(=O)NC2C(=O)NC(C(C)C)C(=O)N3CCCC3C(=O)N(C)CC(=O)N(C)C(C(C)C)C(=O)OC2C)c(N)c1=O (stereo not given),x,x,x,13µM*,3.2µM*
O=C(NC1C2CC3CC(C2)CC1C3)c1ccc(Br)o1 (stereo not given),1%,-13%,1%,54%,x
Nc1cc(C(=O)O)c(O)c(S(=O)(=O)O)c1,x,x,x,28µM*,-4%
COc1ccc(NC(=O)c2ccccc2[N+](=O)[O-])cc1,-5%,2%,2%,-1%,-9%
O=C(Nc1ccc2nc(-c3ccco3)c(-c3ccco3)nc2c1)N1CCCC1,x,11µM*,x,x,x
O=[N+]([O-])c1ccc(-c2cnc(SC(c3ccccc3)c3ccccc3)[nH]2)cc1,i,0%,-8%,-4%,-16%
CCOC(=O)C1=C(C)N=c2s/c(=C/c3cccc([N+](=O)[O-])c3O)c(=O)n2C1c1ccc(OC)cc1OC (stereo not given),u,-35%,u,24µM*,x
CCOc1ccccc1NC(=O)c1cccc2c1C(=O)N(C1CCCCC1)C2,-3%,-21%,-10%,-6%,x
CCOC(=O)NC(=O)C(/C=N/c1sccc1C(=O)OC)=C(\C)O,-3%,1%,-1%,3%,14µM*
O=C(Cc1ccccc1I)Nc1ccccc1,x,x,7%,11%,i
CCN(CCCN(C)C)c1ccc(/C=C/c2ccnc3ccccc23)cc1,x,50µM*,x,x,x
O=C(C1CCN(S(=O)(=O)c2ccc(F)cc2)CC1)N1CCCC(C(F)(F)F)C1 (stereo not given),i,-2%,x,10%,x
COc1cc2c(NC3CCN(C)CC3)nc(N3CCCN(C)CC3)nc2cc1OCCCCCN(C)C,x,22µM*,x,x,x
CCOc1ccc2nc3cc(N=Nc4ccc(N)nc4N)ccc3c(N)c2c1,-22%,7.1µM*,x,x,x
COP(=O)(OC)c1ccc(NCc2cc(O)ccc2O)cc1,-3%,79µM*,x,x,x
O=C1NN(c2ccccc2)C(=O)/C1=C/c1ccc(Sc2cccc3ccccc23)o1,-15%,u,u,-2%,20µM*
SMILES,Tb PGK inh,FEN1 inh,BLM inh,APEX1 inh,RECQ1 helicase
C/C(=N/OC(=O)c1ccc(C)cc1)c1cccs1,32µM*,-9%,0%,-2%,-6%
COc1ccc(S(=O)(=O)/N=C2/NC(=O)/C(=C\c3ccco3)S2)cc1,-4%,2%,6%,6%,-4%
O=C(Nc1ccc2oc(-c3ccccc3F)nc2c1)c1ccc([N+](=O)[O-])o1,-14%,-18%,-16%,2.7µM*,x
CN(C)c1ccc(N=Cc2ccnc3ccccc23)cc1,x,45µM*,x,x,x
Cc1nc2c(c(=O)n1CCC1=CCCCC1)c1nc3ccccc3nc1n2/N=C/c1ccco1,-10%,-32%,-23%,u,28µM*
O=C(Nc1ccccc1)Nc1c(F)cccc1F,3%,1%,-3%,-6%,i
Cc1ccc(-c2nc3c(c(=O)[nH]c(=O)n3Cc3ccccc3)n2Cc2ccccc2)o1,i,-16%,-5%,-1%,-16%
O=c1c2cc(NC(=S)NCc3ccccn3)ccc2nc2n1CCCCC2,6%,13%,-3%,15%,i
O=C(O)c1cc(-c2ccco2)nc2ccccc12,u,40µM*,-9%,25µM*,-25%
O=C1CSC(c2ccccc2)N1CCc1ccccc1 (stereo not given),i,2%,-1%,13%,x
COc1cc(OC)c(OC)cc1/C=C/c1ccnc2ccccc12,-1%,u,x,x,x
CSc1ccc(/C=N/NC(=O)c2cc(O)cc(O)c2)cc1,-6%,-7%,0%,14%,-3%
COc1cc2nc(N3CCCN(C)CC3)nc(NC3CCN(Cc4ccccc4)CC3)c2cc1OC,x,18µM*,x,x,x
Cc1ccc(-c2cc(C(=O)NCc3ccco3)c3ccccc3n2)o1,u,-4%,-22%,32µM*,u
CS(=O)(=O)N1CCN(c2ccc([N+](=O)[O-])c(NCc3ccccc3)c2)CC1,i,0%,-4%,-1%,-13%
CCOc1cc(/C=C2\SC(=S)N(NS(=O)(=O)c3ccc(C)cc3)C2=O)ccc1O,-7%,-34%,x,x,x

# Compound activity: PubChem BioAssay, National Center for Advancing Translational Sciences (NCATS)
